48 molecules from PubChem BioAssay AID686979 (National Center for Advancing Translational Sciences (NCATS), 2013) can be followed below.

About 50,000 (12%) of roughly 420,000 compounds were called active. Not shown: some 26% with an inconclusive outcome. This is one part of a sample in which actives are shown more often than they occur. A number with no mark means an inactive call. Calls follow the shape of the dose curve; as a rule, active = well fitted inhibition curve with a large enough effect; inconclusive = small, poorly fitted or top-dose-only effect; inactive = flat fitted curve, though single readings scatter.
% is scaled to controls: 0 for no effect and ±100 for the full control effect; potency is read from the fitted curve at half-maximal effect.

The nature of this assay: qHTS for Inhibitors of human tyrosyl-DNA phosphodiesterase 1 (TDP1): qHTS in cells in presence of CPT. Also: nearly all actives have a fitted effect of over 55% in size. As to conditions: chicken DT40 Tdp1-/-;hTDP1 cells + 20 nM CPT, ATP luminescence, 48 h; series mostly up to 46.2 µM; activity change, negative = growth inhibition: at the top concentration. The method, boiled down: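 Cell growth measured by CellTiter-Glo luminescence after a minimum 48 h, 37 C compound exposure with 20 nM CPT in Tdp1-knockout DT40 cells stably expressing hTDP1, seeded 400/well; qHTS titration format.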
As to `COc1ccc(-c2nc3nc(C)cc(C)n3c2Nc2c(C)cccc2C)cc1`, the Potency is 16.4 µM (active).

As to `CC(=O)Nc1ccc(S(=O)(=O)Oc2ccc(/C=N/N=C3/NC(=O)C(CC(=O)O)S3)cc2)cc1` (stereo not drawn), the “activity change, negative = growth inhibition” value is -18.8%. Turning to `CCc1cc2c(cc3c(=O)n(CC(=O)N4CCN(c5cc(Cl)ccc5C)CC4)nc(CC)n32)s1`, the “activity change, negative = growth inhibition” value is 5.07%. Same read-out and setting: the value for `COc1ccc(CCNC(=O)CCCn2c(=O)c3ccccc3n(Cc3ccc(F)cc3Cl)c2=O)cc1OC` was 4.7%. On to `CN1C/C(=C/c2cccs2)C(=O)/C(=C\c2cccs2)C1`, for which the “activity change, negative = growth inhibition” value is -26.2%.

For the molecule `Cc1ccc2c(=O)c(C(=O)c3ccc(F)cc3)cn(CC(=O)NC3CCCCC3)c2n1`, the “activity change, negative = growth inhibition” value was -17.8%. In the case of `CC(=O)Nc1ccc(S(=O)(=O)Nc2ccc(N3CCCCC3)cc2)cc1`, the Potency was 4.61 µM (active).

With `NC1=NC(c2ccc([N+](=O)[O-])cc2)N(c2ccc(F)cc2)C(N)=N1` (stereo not drawn), the “activity change, negative = growth inhibition” value is -21.7%. As to `COc1cccc(OCC(=O)NCCS(=O)(=O)N2CCN(c3ccccc3)CC2)c1`, the “activity change, negative = growth inhibition” value is -18.7%. On to `COc1ccc(CNC(=O)CN(C(=O)c2csnn2)c2cnc3ccccc3c2)cc1`, for which the “activity change, negative = growth inhibition” value is -24%. As to `COc1ccccc1NC(=O)C1CCN(C(=O)c2ccc(C(C)(C)C)cc2)CC1`, the Potency is 23.1 µM (active). For the molecule `CCCn1nc(C(=O)NNC(=O)CCOc2ccccc2OCC)c2ccccc2c1=O`, the “activity change, negative = growth inhibition” value is 1.4%. With `CCOC(=O)C1CCN(C(=O)c2ccc3c(=O)n4nc(Nc5ccccc5CC)sc4nc3c2)CC1`, the Potency was 13 µM (active). For `O=C(COC(=O)CCc1ccc(S(=O)(=O)N2CCOCC2)cc1)Nc1cccc(Cl)c1`, the “activity change, negative = growth inhibition” value was 1.87%.

Regarding `O=C(NCCCN1CCOCC1)C1CCCN(S(=O)(=O)N2CCCCC2)C1` (stereo not drawn), the “activity change, negative = growth inhibition” value was -7.98%. As to `CC(=O)NCCc1ccc(S(=O)(=O)Nc2ccc(C)c(S(=O)(=O)N3CCOCC3)c2)cc1`, the “activity change, negative = growth inhibition” value was -15.7%.

`Cc1ccccc1OCC(O)CN1CCN(c2ccccn2)CC1` (stereo not drawn): the “activity change, negative = growth inhibition” value was 2.2%. The same measure, in the same setting: the value for `CCCN(CCC)C(=O)C(Cc1ccccc1)NS(=O)(=O)c1ccc2c(c1)c(=O)n(C)c(=O)n2C` (stereo not drawn) was -14%.

As for `CCOc1ccccc1NC(=O)Cc1cccs1`, the “activity change, negative = growth inhibition” value is -0.43%. Turning to `Cc1cccn2c(=O)c3cc(C(=O)NCCN4CCOCC4)c(=N)n(Cc4cccnc4)c3nc12`, the Potency is 13 µM (active). For `Cc1ccc(-c2nn3c(=O)cc(CN4CCN(S(=O)(=O)c5ccc(Cl)cc5)CC4)nc3s2)cc1`, the “activity change, negative = growth inhibition” value is -12.6%. For the molecule `COc1cc(-c2nnc(NC(=O)C3=COCCO3)o2)cc(OC)c1OC`, the “activity change, negative = growth inhibition” value was -0.0683%. Still for that read-out and setting: the result for `NC(=O)COc1ccc(NC(=O)c2ccccc2-c2ccccc2)cc1` reads -9.37%; that for `Cc1cc(C)nc(SCc2nnc(SCC(=O)Nc3ncc(C)s3)n2Cc2ccco2)n1`, -21.2%. Same read-out and setting: the value for `CCOc1ccc(NC(=O)c2ccc(NC(=O)COC(=O)c3ccc(NC(=O)CC#N)cc3)cc2)cc1` was -19.3%; that for `COc1ccc(C2CC(c3cccs3)=NN2C(=O)COC(=O)c2cc3ccccc3cc2O)cc1OC` (stereo not drawn) was -18%. On the same count and under the same terms, the value for `O=C(c1ccccc1)c1cc(-c2ccccn2)c(N2CCOCC2)s1` was -16.3%. With `O=C(NCCc1ccc(Cl)cc1)c1cccc(N2CCCC2=O)c1`, the “activity change, negative = growth inhibition” value is -22.3%.

With `O=C(COc1ccc([N+](=O)[O-])cc1Cl)Nc1ccc2[nH]c(=O)[nH]c2c1`, the “activity change, negative = growth inhibition” value is -23%.

Regarding `COc1ccc(NC(C)=O)cc1NC(=O)CN1CCN(C2c3ccccc3-c3ccccc32)CC1`, the “activity change, negative = growth inhibition” value is -11.4%. `CCCn1c(=N)n(CC(=O)c2ccc(Cl)c(Cl)c2)c2ccccc21`: the Potency is 10.3 µM (active). Turning to `Cc1ccc(N(NC(=O)C(C)(C)O)C(=O)c2ccccc2)cc1C`, the Potency entry was “inactive”. As for `Cn1c2ccccc2c(=O)c2c(O)cccc21`, the “activity change, negative = growth inhibition” value was 1.89%. `O=C(N/N=C/c1cccnc1)c1ccc(NC(=O)c2ccc(F)cc2)cc1`: the “activity change, negative = growth inhibition” value was 8.72%.

Consider `Cc1ccc(C)c(OCC(=O)N2CCN(C(=O)c3ccco3)CC2)c1`, for which the “activity change, negative = growth inhibition” value was -28.5%. Turning to `COc1cccc(C(=O)Nc2ccc(N3CCN(C(=O)c4ccco4)CC3)cc2)c1`, the Potency was 14.6 µM (active).

For the molecule `COc1ccc(C(=O)NC2CCCc3c2cnn3-c2cccc(C)c2C)c(OC)n1` (stereo not drawn), the Potency was 10.3 µM (active). With `CCOc1cc(/C=N/NC(=O)CN2CCCCC2)ccc1O`, the “activity change, negative = growth inhibition” value was 17.3%. Consider `CC(C)(C)c1nnc(N/N=C/c2ccc(O)cc2)n(N)c1=O`, for which the “activity change, negative = growth inhibition” value is 17.2%. The same measure, in the same setting: the value for `CCN(C(=O)CSc1ncnc2sccc12)c1c(N)n(Cc2ccccc2)c(=O)[nH]c1=O` was 9.86%; that for `C#CC(C)(C)NC(=O)c1cnc(-c2ccccc2)nc1-c1ccccc1` was -19.4%. Take `Cc1nc2ccccc2cc1OCc1ccc(F)cc1`: the Potency was 11.6 µM (active). For `C=CCOc1ccc(Cl)cc1CNCCCN1CCOCC1`, the “activity change, negative = growth inhibition” value is -16.9%. On the same count and under the same terms, the value for `Cc1c(CNCCc2ccccc2)c(C(=O)O)c(C)n1-c1ccccc1` was -21.1%; that for `CN1C(=O)C2(OCCCO2)c2cc(Cl)ccc21` was 9.13%. Turning to `C=O`, the “activity change, negative = growth inhibition” value was 10.9%. On to `O=C(COc1ccccc1F)Nc1nc(-c2ccccn2)cs1`, for which the Potency was 5.17 µM (active). Same read-out and setting: the result for `CN(C)c1ccc(C(CNC(=O)c2ccc(F)cc2)c2c[nH]c3ccccc23)cc1` (stereo not drawn) reads 18.4 µM (active).
